In the library only some 4.2% were active in any assay of this set; here they are far more common.
esBAF inh – SWI/SNF esBAF complex inhibition | mouse ES cells, Bmi1-luciferase knock-in reporter, 24 h; 100% = twice the neutral-well signal | 350,000 compounds, 2% hits | reporter increase, % at 12.5 µM; in the data active means activation above about 40%; inconclusive means no clear call, values can overlap the other calls;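 further: 0% = median of the plate's neutral control wells and 100% = double that signal; a rise in the Bmi1 reporter signal indicates esBAF inhibition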
DAX1 inh – inhibitors of DAX1 repression of SF-1 activated StAR promoter | HEK293T StAR-luciferase reporter, SF-1/DAX-1 repression relief | AID 652010 | inhibition, % at 6.8 µM | 370,000 compounds, 1.1% hits;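 active means inhibition above the mean over all tested compounds plus 3 SD, cut at about 3.6% in these data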;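 further: 0% = DAX-1 cells with DMSO and 100% = cells lacking DAX-1 with DMSO; higher inhibition means more luminescence from relief of DAX-1 repression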
hgDAF12 agonist – activates the H. glycines DAF-12 receptor ligand-binding domain. HEK293 GAL4-hgDAF12 UAS-luciferase reporter, agonist luminescence; normalized to butyrate control. activation, % at 6.8 µM. 370,000 compounds, 1.8% hits. AID 687014;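 active means activation above a cutoff set at the mean of all screened compounds plus 3 SD, cut at about 10% in these data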;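 further: 0% = DMSO wells and 100% = sodium butyrate wells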
Wnt act – Wnt/beta-catenin pathway activation; Wnt/beta-catenin reporter cell assay, activator, plate reader; activation, % at 9.35 µM; 300,000 compounds, 1.2% hits; AID 743398; in the data active means activation above about 30%, passing the limit was not always enough; inconclusive means no clear call, values can overlap the other calls;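 further: 0% = neutral control wells and 100% = positive control wells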
hcDAF-12 act – activates DAF-12 receptor from parasite H. contortus. HEK293 hcDAF-12 lit1-tk-luc reporter, luminescence; 0% DMSO, 100% Δ7-dafachronic acid. activation, % at 6.8 µM. 370,000 compounds, 1.4% hits. AID 652067;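 active means activation above the mean of all tested compounds plus 3 SD, cut at about 5.5% in these data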;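 further: 100% = response to 3 µM Δ7-dafachronic acid high control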
ssDAF-12 act – S. stercoralis DAF-12 activation, primary screen; HEK293 ssDAF-12/GRIP1 lit1-tk-luc reporter, luminescence; % of 3 µM dafachronic acid response; 370,000 compounds, 1% hits; activation, % at 6.8 µM; AID 652126;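 active means activation above the mean over all tested compounds plus 3 SD, cut at about 0.9% in these data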;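 further: 0% = DMSO-only wells and 100% = 3 µM delta7-dafachronic acid wells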
The depositor's hits bear a star; ? = inconclusive; . = no result given.

SMILES	esBAF inh	DAX1 inh	hgDAF12 agonist	Wnt act	hcDAF-12 act	ssDAF-12 act
COc1ccc(CCC(=O)Nc2nc3ccccc3[nH]2)cc1	46.0*	0.8	7.5	.	1.1	-0.3
C[C@@H]1CN([C@@H](C)CO)C(=O)c2cc(NC(=O)Nc3ccc(C(F)(F)F)cc3)ccc2O[C@@H]1CN(C)C(=O)Nc1ccc(F)cc1	-4.9	.	.	.	.	.
C[C@H]1CN([C@@H](C)CO)C(=O)c2cc(NC(=O)C3CCCCC3)ccc2O[C@@H]1CN(C)CC1CC1	-4.1	.	.	.	.	.
O=C(/C=C/c1cccc(Br)c1)N1CCN(c2cccc(C(F)(F)F)c2)CC1	.	-0.5	-3.5	16.4	2.5	-1.4
COCCNC(=O)C[C@@H]1CC[C@H]2[C@@H](COc3ccc(NC(=O)COC)cc3C(=O)N2C)O1	2.5	.	.	.	.	.
COc1ccccc1C(=O)N/N=C(\C)CC(=O)Nc1ccccc1NC(C)=O	-5.3	0.4	3.9	-1.6	1.1	0.3
C[C@H]1CN([C@@H](C)CO)C(=O)c2cccc(NC(=O)Nc3ccc4c(c3)OCO4)c2O[C@@H]1CN(C)S(=O)(=O)c1cccs1	43.6*	.	.	.	.	.
CO[C@@H]1CN(C)C(=O)c2ccc(NC(=O)Nc3ccc4c(c3)OCO4)cc2OC[C@@H](C)NC[C@@H]1C	86.8*	.	.	.	.	.
CC(C)C#Cc1cnc2c(c1)C(=O)N([C@@H](C)CO)C[C@H](C)[C@H](CN(C)C(=O)Cc1ccncc1)O2	-3.5	.	.	.	.	.
C[C@H](CO)N1C[C@H](C)[C@@H](CN(C)Cc2ccc(Cl)c(Cl)c2)Oc2ccc(NC(=O)Nc3ccc4c(c3)OCO4)cc2C1=O	3.6	.	.	.	.	.
COc1ccc2c(n1)Sc1nc3ccccc3nc1N2	23.4	-2.0	3.9	40.3*	2.1	0.6
CC(C)Oc1ccc(C(=O)NCCCNC(=O)c2cccnc2)cc1	1.6	1.0	0.1	38.2*	-1.5	-0.9
S=C(c1ccc(-c2ccccc2Cl)o1)N1CCCCC1	.	3.0	11.7*	.	2.7	0.7
COCC(=O)Nc1ccc2c(c1)C(=O)N(C)[C@@H]1CC[C@H](CC(=O)Nc3cn(C)nc3C)O[C@H]1CO2	-0.5	.	.	.	.	.
CC(C)CC#Cc1cnc2c(c1)C(=O)N([C@@H](C)CO)C[C@H](C)[C@H](CN(C)Cc1ccc(C(=O)O)cc1)O2	-4.6	.	.	.	.	.
Cc1ccc(-c2nc3c4ccccc4ccn3c2Cc2ccccc2C(F)(F)F)cc1	.	0.8	1.9	-3.8	4.5	0.9*
O=C(Cc1cn2ccsc2n1)Nc1nc2c(s1)CCCC2	.	-0.1	-0.4	.	-1.8	-1.3
Cc1nn(C)c(=O)n1-c1ccc(Oc2ccccc2)cc1	4.6	-0.8	-0.9	.	-1.5	-1.9
CCC(C)c1ccc(NC(=O)C2CCCN(c3ncccn3)C2)cc1 (stereo unspecified)	48.3*	-1.9	3.4	.	-1.5	-1.9
Cc1ccc(/C=C/C(=O)c2ccc(O)cc2)cc1	.	0.1	11.0*	0.1	1.5	-0.9
C=CCNC(=S)NNc1nc2c(c(=O)[nH]1)C1(CCCC1)Cc1ccccc1-2	.	0.1	-1.6	51.9*	-1.2	-1.7
COc1cccc(-c2ncc3ccccc3c2COC(=O)N2CCOCC2)c1	53.2*	-0.7	-1.2	2.9	-2.3	-1.1
O=C(C[C@@H]1CC[C@@H]2[C@H](COC[C@H](O)CN2C(=O)c2ccc(F)cc2)O1)Nc1nccs1	-1.7	.	.	.	.	.
O=C(c1ccc2nc[nH]c2c1)N1CCN(c2cccc(C(F)(F)F)c2)CC1	.	0.3	1.9	3.2	-2.9	-1.7
NC(=O)c1cnc(Cc2c[nH]c3ccccc23)c(I)c1	-1.0	-0.6	-0.6	-3.5	2.0	0.9*
SMILES	esBAF inh	DAX1 inh	hgDAF12 agonist	Wnt act	hcDAF-12 act	ssDAF-12 act
N#Cc1cc(Nc2c(N)nc[nH]c2=O)c([N+](=O)[O-])cc1C#N	.	-0.2	2.7	0.8	6.0*	0.1
Oc1ccc(Cl)cc1-c1cc(-c2ccccc2)n[nH]1	27.3	0.5	10.9*	-1.2	5.7*	0.7
O=C(COc1ccccc1Cl)Nc1cccnc1	.	2.7	11.7*	0.1	2.0	-0.6
CC(C)C[C@@H]1COc2cccc(N3CCC[C@H]3CO)c2S(=O)(=O)N1	.	3.6*	0.5	-4.8	2.2	-0.8
COC(=O)c1ccc2nc(C)cc(Nc3ccc(N(C)C)cc3)c2c1	0.0	0.6	-0.8	1.2	-0.4	0.1
O=C(c1cccs1)N1CCn2c1nc1ccccc12	36.2	4.3*	6.8	14.6	5.2	-0.6
C[C@H]1CN([C@@H](C)CO)C(=O)c2cc(-c3ccncc3)cnc2O[C@@H]1CN(C)C(=O)c1ccc(F)cc1	2.8	.	.	.	.	.

Screening results from PubChem.
